The campaign covered roughly 290,000 compounds. About 4,200 (1.4%) were called active.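 Rule for the calls: active = binding response more than 3 SD above or below the average of its plate-row segment, actives on both sides; inconclusive = wells at one plate position flagged as instrument error; inactive = the rest.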 The entries come from a sample that favours actives as a whole.
What follows are molecules tested against Mitogen-activated protein kinase kinase kinase 3 (Homo sapiens) (UniProt Q99759) (assay: compounds raising or lowering MEK5 association with MEKK3 PB1 – biochemical, wildtype MEKK3, multiplex bead flow cytometry, Alexa488-MEK5, primary screen (AID 1529;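 note: Alexa488 bead fluorescence after subtracting the streptavidin-only scavenger bead signal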)). Settings: bead-based flow cytometry, Alexa488-MEK5 binding to MEKK3; at 10 µM; actives lie on both sides; 0 = blocked by unlabeled MEK5, 100 = vehicle.
Chain of Mitogen-activated protein kinase kinase kinase 3 (Homo sapiens) (Q99759 whole entry, looked up): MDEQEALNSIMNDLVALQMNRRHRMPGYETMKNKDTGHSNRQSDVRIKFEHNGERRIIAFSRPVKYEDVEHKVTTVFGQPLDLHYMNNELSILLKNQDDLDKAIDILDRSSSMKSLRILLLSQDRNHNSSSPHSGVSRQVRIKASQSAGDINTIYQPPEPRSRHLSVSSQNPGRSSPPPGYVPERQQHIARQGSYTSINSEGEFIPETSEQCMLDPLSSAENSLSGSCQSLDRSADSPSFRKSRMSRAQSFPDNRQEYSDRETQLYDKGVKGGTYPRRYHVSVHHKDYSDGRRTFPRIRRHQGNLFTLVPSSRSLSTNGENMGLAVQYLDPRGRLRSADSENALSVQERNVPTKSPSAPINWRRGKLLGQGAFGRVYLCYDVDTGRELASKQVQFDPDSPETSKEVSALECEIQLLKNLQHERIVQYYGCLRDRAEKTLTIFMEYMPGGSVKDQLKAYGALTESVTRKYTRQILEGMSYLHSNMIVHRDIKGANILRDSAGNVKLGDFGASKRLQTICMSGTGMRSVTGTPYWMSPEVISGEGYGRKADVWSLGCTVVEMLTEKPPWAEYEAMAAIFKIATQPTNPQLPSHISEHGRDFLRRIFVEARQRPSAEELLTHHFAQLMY

| SMILES | binding response (% of control) |
| --- | --- |
| O=C(O)CSCc1nc2ccccc2s1 | 96% (inactive) |
| Cc1[nH]c(=O)c(C(=O)/C=C/c2ccccc2)c2c1CCCC2 | 107% (inactive) |
| O=C(O)c1cc(S(=O)(=O)N(Cc2ccccc2)c2cccc(C(F)(F)F)c2)ccc1Cl | 106% (inactive) |
| Cc1cc(C(=O)NCCCc2ccccc2)no1 | 99% (inactive) |
| COc1cc(CNCc2ccc3c(c2)OCO3)c([N+](=O)[O-])cc1OC | 95% (inactive) |
| O=C(O)CC(Cc1ccccc1)C(=O)Nc1ccc([N+](=O)[O-])cc1 (stereo unspecified) | 128% (active) |
| CCOC(=O)N1CCN(CC(=O)n2c(C)c(C)c3ccccc32)CC1 | 124% (active) |
| COC(=O)c1cccc(N(C(=O)CNC(=O)c2cccs2)C(C(=O)NCC2CCCO2)c2ccc(OC)c(OC)c2)c1 (stereo unspecified) | 100% (inactive) |
| O=C(O)c1cccnc1NC1CCCC1 | 80% [inhibitor] (active) |
| CN(c1ccccc1)c1ccc(/C=c2\s/c(=C(/C#N)C(=O)C(C)(C)C)n(Cc3ccco3)c2=O)cc1 | 47% [inhibitor] (active) |
| Cc1ccc2occ(/C=N/NC(=O)c3ccccc3C)c(=O)c2c1 | 104% (inactive) |
| CC(=O)N1CCN(CC(C)(C)NS(=O)(=O)c2ccc(C)cc2)CC1 | 102% (inactive) |
| O=c1[nH]snc1-c1c(Cl)cccc1Cl | 105% (inactive) |
| O=S(=O)(c1ccccc1)N(Cc1cccc(F)c1)c1ccccc1 | 99% (inactive) |
| CCc1ccc(NC(=O)COC(=O)c2cccs2)cc1 | 101% (inactive) |
| O=C(NCC1CC1)c1onc(CSc2ccccc2)c1C(=O)NCC1CC1 | 97% (inactive) |
| CN1CCN(CCNC(=O)Nc2ccccc2[N+](=O)[O-])CC1 | 104% (inactive) |
| Cc1ccc(CN(C)Cc2cc(=O)oc3cc(C)c(Cl)cc23)cc1 | 109% (inactive) |
| O=C(c1cccs1)N(C(=O)c1cccs1)c1ccccn1 | 94% (inactive) |
| COc1cc(CC(=O)N/N=C/c2ccccc2)c([N+](=O)[O-])cc1OC | 134% (active) |
| CCOC(=O)CSc1nnc(NC(=O)C2CC(=O)N(c3ccc(F)cc3)C2)s1 (stereo unspecified) | 102% (inactive) |
| CC/S(CC1CC1(Cl)Cl)=N\S(=O)(=O)c1ccc(C)cc1 (stereo unspecified) | 96% (inactive) |
| Cc1ccc(NC(=O)COc2ccc(/C=C3/NC(=O)NC3=O)cc2)cc1 | 99% (inactive) |
| Cc1ccc(S(=O)(=O)/N=S(\C)C(C)C)cc1 (stereo unspecified) | 2% [inhibitor] (active) |

| SMILES | binding response (% of control) |
| --- | --- |
| COC(=O)c1ccc(/C=N/NC(=O)C(=O)N2CCCCCC2)cc1 | 101% (inactive) |
| CCCc1nc2c(c(=O)c3ccccc3n2C)c(=O)n1-c1cc(C)cc(C)c1 | 101% (inactive) |
| O=C(NCCCN1CCCCCC1)c1ccc(N2CCCC2=O)cc1 | 108% (inactive) |
| Cc1cc(/C=C2/C(=N)N3C(=NC2=O)SN=C3S(C)(=O)=O)c(C)n1-c1ccccc1 | 96% (inactive) |
| CCn1cc(/C=C(\NC(=O)c2ccc(C)cc2)C(=O)NCCN2CCOCC2)c2ccccc21 | 102% (inactive) |
| COc1ccc(/C=C2\SC(=S)N(CCCC(=O)NC3CCCC3)C2=O)cc1OC | 96% (inactive) |
| CN1C(=O)/C(=C\c2ccc(-c3ccccc3)o2)SC1=S | 46% [inhibitor] (active) |
| C/C(=N\NC(=O)CNC(=O)C(c1ccccc1)c1ccccc1)c1ccc(C)cc1 | 130% (active) |
| CN(CCNC(=O)c1cc2c(-c3ccccc3F)nn(C)c2s1)C1CCCCC1 | 108% (inactive) |
| CCOC(=O)c1cc2occc2n1CC(=O)N1CCN(C(=O)c2ccco2)CC1 | 0% [inhibitor] (active) |
| O=C(COC(=O)c1ccc(N2CCCC2=O)cc1)c1ccc(OC(F)F)cc1 | 1% [inhibitor] (active) |
| COc1ccc(-c2noc(CNC(=O)C(C)Oc3ccccc3)n2)cc1 (stereo unspecified) | 99% (inactive) |
| CCc1ccc(N(CC(=O)Nc2sc3c(c2C(=O)OC)CCCC3)S(C)(=O)=O)cc1 | 92% (inactive) |
| NC(=S)N/N=C/c1coc2cc(Cl)ccc2c1=O | 92% (inactive) |
| COC(=O)[C@@H]1CC(O)CN1C(=O)C12CC3CC(CC(C3)C1)C2 (stereo partly specified) | 96% (inactive) |
| O=C(Nc1cccc(F)c1)NC1CCCc2ccccc21 (stereo unspecified) | 99% (inactive) |
| CCCc1ccc(OCCNC(=O)c2ccco2)cc1 | 101% (inactive) |
| CCn1c(SCC(=O)NC2CCCC2)nnc1-c1ccoc1C | 98% (inactive) |
| CCCCCc1c(C)nc(N2CCN(Cc3ccc4c(c3)OCO4)CC2)[nH]c1=O | 98% (inactive) |
| Cc1nc2nc3c(cn2n1)C(=O)CC(c1ccccc1)C3 (stereo unspecified) | 95% (inactive) |
| CCN(CC)CCCNC(=O)c1cn(C)c2ccc(S(=O)(=O)N(C)C3CCCCC3)cc2c1=O | 100% (inactive) |
| O=C(COC(=O)c1ccccc1)Nc1cccc(S(=O)(=O)N2CCOCC2)c1 | 104% (inactive) |
| Cc1cc(=O)oc2cc(OCC(=O)N3CCN(c4ccc(F)cc4)CC3)c(Cl)cc12 | 101% (inactive) |
| CS(=O)(=O)Nc1cccc(C2=NN(S(=O)(=O)c3ccccc3)C(c3cccs3)C2)c1 (stereo unspecified) | 95% (inactive) |

| SMILES | binding response (% of control) |
| --- | --- |
| COc1ccc(C(=O)O/N=C(\N)c2ccccn2)cc1[N+](=O)[O-] | 107% (inactive) |
| O=C(NCc1ccccc1Cl)c1csc2c1CCCCC2 | 96% (inactive) |
| CCC(=O)Nc1nnc(S(=O)(=O)N2CCCc3ccccc32)s1 | 98% (inactive) |
| COc1ccc(CNC(=O)CN(Cc2ccccc2Cl)C(=O)c2csnn2)cc1 | 104% (inactive) |
| CS(=O)(=O)Nc1ccc(C2=NN(S(C)(=O)=O)C(c3cccs3)C2)cc1 (stereo unspecified) | 10% [inhibitor] (active) |
| COc1ccc(C(=O)NCc2nnc(SCCOc3ccccc3)n2C)cc1 | 102% (inactive) |
| Cc1cccc(/C=N/NC(=O)CNc2cccc3ccccc23)n1 | 144% (active) |
| COc1ccccc1N1CCN(CCCCOc2ccc(F)cc2)CC1 | 124% (active) |
| COc1ccccc1CC(=O)Nc1ccc(F)cc1F | 106% (inactive) |
| COc1cc2cc(C(=O)N/N=C/c3cccc(OC)c3OC)[nH]c2cc1OC | 94% (inactive) |
| COc1cc(C)nc(N2CCCC(C(=O)NCC(C)C)C2)n1 (stereo unspecified) | 130% (active) |
| O=c1cc(N2CCN(Cc3ccccc3)CC2)c(-c2ccccc2)n[nH]1 | 101% (inactive) |
| CCC(C)OC(=O)C(C)Oc1ccc(-c2ccccc2)cc1 (stereo unspecified) | 2% [inhibitor] (active) |
| CN(C)c1ccc(NC(=O)CN2C3CCCC2CC(NC(=O)c2ccccc2)C3)cc1 (stereo unspecified) | 104% (inactive) |
| Cn1cccc1/C=N/NC(=O)CNc1cccc2ccccc12 | 103% (inactive) |
| C#CCNC(=O)[C@H](Cc1ccc(C(=O)c2ccccc2)cc1)NC(=O)OC(C)(C)C | 101% (inactive) |
| Cc1cc(C)nc(-n2ncc3c2CC(c2ccc(C(C)C)cc2)CC3=O)n1 (stereo unspecified) | 148% (active) |
| NC(=O)C1CCN(C(=O)CC2C(=O)NCCN2Cc2cccc(Oc3ccccc3)c2)CC1 (stereo unspecified) | 101% (inactive) |
| Cc1cccc(Nc2nc(NCCO)nc(N3CCCC3)n2)c1 | 106% (inactive) |
| Cn1c(SCC(=O)N2CCCC2)nnc1-c1ccc2c(c1)OCO2 | 100% (inactive) |
| CCCCc1nnc(NC(=O)CSc2nc(C)cc(=O)[nH]2)s1 | 98% (inactive) |
| COc1ccc(C(=O)NCc2nnc(SCC(=O)Nc3cccc(OC)c3)o2)cc1 | 102% (inactive) |
| Cc1ccccc1CCN(CC(=O)NC1CCCCC1)C(=O)c1csnn1 | 142% (active) |
| Cc1ccc(NC(=O)C2CCN(S(=O)(=O)c3ccc4c(c3)NC(=O)CO4)CC2)cc1C | 106% (inactive) |

| SMILES | binding response (% of control) |
| --- | --- |
| COc1ccc(CN2CC[C@H]3C=CC[C@@H](C(=O)N4CCOCC4)[C@H]3C2=O)cc1OC | 98% (inactive) |
| Cc1ccnc(N2CCCC(C(=O)NC3CC3)C2)n1 (stereo unspecified) | 100% (inactive) |
| Cc1ccc(N2C(=O)CC(N3CCSCC3)C2=O)c(C)c1 (stereo unspecified) | 55% [inhibitor] (active) |
| O=C(CSc1n[nH]c(=O)n1-c1ccccc1)Nc1ccccc1C(F)(F)F | 102% (inactive) |
| CC(C)(C)n1nc(Cc2cccc3ccccc23)c(C#N)c1N | 101% (inactive) |
| CCCN(CCC)c1nc2c(C)cccn2c(=O)c1/C=C1/SC(=S)N(Cc2ccco2)C1=O | 32% [inhibitor] (active) |
| Cc1ccc(N2CCN(C3=NC(=O)/C(=C\c4cccs4)S3)CC2)cc1 | 98% (inactive) |
| CCOC(=O)CNC(=O)CSc1nnc(COc2ccc(Cl)cc2)n1CC | 96% (inactive) |
| O=C(NCC1CCCCC1)c1cc(S(=O)(=O)N2CCCCC2)ccc1N1CCOCC1 | 4% [inhibitor] (active) |
| O=C(O)/C(=C/c1cccnc1)NC(=O)c1ccccc1 | 156% (active) |
| CCCNC(=O)CCn1nc(-c2ccccc2)c2ccccc2c1=O | 94% (inactive) |
| CC(=O)c1cccc(NC(=S)N2CCN(S(C)(=O)=O)CC2)c1 | 102% (inactive) |
| O=C(CCCO)N/N=C/c1cc(Br)ccc1O | 129% (active) |
| O=C(Nc1cccc2ncccc12)c1ccc(-c2ccc(Cl)cc2Cl)o1 | 102% (inactive) |
| COc1ccc(N(CC(=O)N2CCCCCC2)S(=O)(=O)c2ccccc2)cc1 | 102% (inactive) |
| COc1cccc(/C=N/NC(=O)c2[nH]nc3c2CCc2ccccc2-3)c1O | 102% (inactive) |
| COc1cc(NC(=O)c2cccnc2SC)cc(OC)c1 | 110% (inactive) |
| O=C(CSc1ccc(C(F)(F)F)cc1[N+](=O)[O-])NCCOc1ccccc1 | 94% (inactive) |
| Cc1ccc(SCC(=O)Nc2ncc(C)s2)cc1 | 100% (inactive) |
| CC1=CC(=C(C#N)c2nc3ccccc3s2)C=C(C)N1c1ccc(F)cc1F | 104% (inactive) |
| CN(CCC1CCOCC1)Cc1cn[nH]c1-c1ccc(-c2ccccc2)cc1 | 109% (inactive) |
| FC(F)(F)c1nnc2c3ccccc3c(Cl)nn12 | 107% (inactive) |
| c1ccc(-c2cnc(CN3CCN(c4ccccc4)CC3)o2)cc1 | 101% (inactive) |
| COc1ccc(N(CC(=O)NC(C)(C)C)C(=O)c2ccco2)cc1 | 98% (inactive) |

From PubChem BioAssay AID1529 (NMMLSC, 2009)
